Source: PubChem BioAssay (NCATS)
Records with an inconclusive call do not appear. The source made the active and inactive calls. Calls come from the whole dose curve; as a rule, active = well fitted inhibition curve with a large enough effect; inconclusive = small, poorly fitted or top-dose-only effect; inactive = flat fitted curve, though single readings scatter.

Target: Calcium and integrin-binding protein 1 (Homo sapiens) (UniProt Q99828)
Assay: Primary qHTS for Identification of Calcium Integrin Binding Protein 1 (CIB1) Competitor (AID 1508620);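 note: GST tagged CIB1 binding a fluorescein labelled alphaIIb integrin peptide tracer; top concentration of the series differs between compounds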
Conditions: CIB1-GST / FITC-alphaIIb peptide fluorescence polarization; series mostly up to 114 µM; activity change, negative = inhibition: at the top concentration
Summary of the method: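 Fluorescence polarization competition: CIB1-GST (1 uM final) preincubated with compound 15 min at room temperature, then FITC-labeled alphaIIb peptide (100 nM final) added for another 15 min. Polarization read at Ex 480/Em 540.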
% is set by controls: 0 for no effect and ±100 for the full control effect.

Sequence of Calcium and integrin-binding protein 1 (Homo sapiens) (Q99828 whole entry, looked up): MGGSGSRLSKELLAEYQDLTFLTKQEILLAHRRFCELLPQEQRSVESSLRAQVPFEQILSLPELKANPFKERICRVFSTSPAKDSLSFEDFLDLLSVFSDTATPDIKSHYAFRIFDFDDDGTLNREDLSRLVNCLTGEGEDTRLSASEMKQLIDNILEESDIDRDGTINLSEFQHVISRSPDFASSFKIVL

SMILES	activity change, negative = inhibition
O=C(NCc1ccccc1)Nc1ncnc2c1C(c1ccccc1)c1c(ccc3ccccc13)O2 (configuration not stated)	5.23% (inactive)
COCCNc1ccc(NC(=O)c2cccs2)cn1	-5.2% (inactive)
CN(CCc1cnc[nH]1)c1ncnc2ccc(-c3ccc4c(c3)OCO4)cc12	-5.48% (inactive)
Cc1cc(C)nc(NC(=S)N2CCN(c3ccc([N+](=O)[O-])c4cccnc34)CC2)c1	-1.18% (inactive)
CCOc1ccc(CCN(C)C(=O)c2cc3sccc3n2Cc2ccccc2)cc1OCC	6.47% (inactive)
Cc1ccc(OCCn2c(CCNC(=O)c3cccc(Cl)c3)nc3ccccc32)cc1	1.18% (inactive)
COc1cccc(CNc2ccc([S+](=O)([O-])Nc3ccccc3)cc2)c1Cl	6.76% (inactive)
Cc1csc(CNc2ncnc3ccc(-c4ccc5c(ccn5C)c4)cc23)c1	4.28% (inactive)
Fc1cc(Nc2nc(-c3ccncc3)nc3ccccc23)ccc1OCC(F)(F)F	2.76% (inactive)
COc1cccc(C2c3c(ncn(-c4ccccc4C)c3=N)Oc3ccc4ccccc4c32)c1 (configuration not stated)	5.84% (inactive)
Cc1ccc(-c2ccc(=O)n(CC(=O)NCCCN(C)C)n2)cc1	-1.42% (inactive)
CCOc1ccccc1-c1nnc2n1N=C(c1cc(OC)ccc1OC)CS2	2.98% (inactive)
Cc1cc(C=CC#N)cc(C)c1Nc1nc(Nc2ccc3c(c2)CCC3)c2[nH]cnc2n1	-11.3% (inactive)
COc1ccc(OC)c(C2=Nn3c(nnc3-c3cccc(OC)c3OC)SC2)c1	-2.66% (inactive)
Cc1cc2c(s1)c1cnn(Cc3ccc(S(C)(=O)=O)cc3)c(=O)c1n2C	6.19% (inactive)
CC(C)(C)Cc1nnc(NC(=O)CSc2ccccc2)s1	1.62% (inactive)
Cc1ccc(NS(=O)(=O)c2ccc3ccccc3c2)cc1C	6.68% (inactive)
